From PubChem BioAssay (EPA / NIEHS) come the findings set out here.

Activity calls are given as the source filed them. How the source made its calls: active means hit-call score of the fitted dose curve at least 0.9, where 1 is the maximum; inactive means score below 0.9.

The nature of the assay: IUF_NPC2c_oligodendrocyte_migration_120hr: Leibniz Research Institute for Environmental Medicine (IUF) 120-hour Neural Progenitor Cell Migration Assay for Oligodendrocyte Migration (NPC2c) (AID 2284297). The method, then:
IUF_NPC2-5 is a cell-based, multiplexed assay that uses hNPC, a human primary neural progenitor cells, with measurements taken at 72 or 120 hours after chemical dosing in a 96-well plate. Human neural progenitor cells (hNPC) are generated from human fetal brain cortex at gestational week (GW) 16-19. In the neural progenitor cell migration and differentiation assay (NPC2-5), hNPCs grown as spheres are plated on an extracellular matrix and migrate and differentiate out of the sphere core. The processes radial glia migration, neuronal and oligodendrocyte migration as well as neuronal differentiation, neuronal morphology and oligodendrocyte differentiation are studied using automated phase contrast imaging and automated fluorescence imaging in combination with high content image analysis. In parallel, the cell viability is assessed using an alamar blue viability assay and the cytotoxicity using a lactate dehydrogenase dependent membrane integrity assay.IUF_NPC2b_oligodendrocyte_migration_120hr is one of 12 assay components measured from the IUF_NPC2-5 assay. Oligodendrocyte migration distance at 120 hr is the mean distance of all oligodendrocytes from the edge of the sphere core to each individual oligodendrocyte (see IUF_NPC5_oligodendrocyte_differentiation_120hr). Oligodendrocyte migration is normalized to radial glia migration distance at 120 hr.Data from the IUF_NPC2c_oligodendrocyte_migration_120hr component was analyzed at the endpoint IUF_NPC2c_oligodendrocyte_migration_120hr in the positive analysis fitting direction relative to DMSO as the negative control and baseline of activity. Using a type of migration reporter, gain or loss-of-signal activity can be used to understand developmental effects.
Culture protocol: After the cell expansion period the cells are cultured for up to four weeks in which they are passaged every week as described in 3.6. Between one to three days after passaging spheres at a size of 0.3 mm are picked for the test method. For the assessment of neural progenitor cell migration and differentiation, the spheres are plated on poly-D-lysine/laminin coated 96-well flat bottom plates in differentiation medium (N2) to initiate migration and differentiation. Thereby one 0.3 mm big sphere is plated in the middle of a well. The differentiation medium consists of DMEM and Ham's F12 at a ratio of 3 to 1 supplemented with 1% N2 and 1% penicillin and streptomycin. Within 5 days NPCs radially migrate out of the sphere core and differentiate into radial glia cells (nestin positive), neurons (TUBB3 positive), oligodendrocytes (O4 positive) and astrocytes (GFAP positive). Cultivation during the test method is performed at 37C and 5% CO2 at a ph of 7.2-7.6.Exposure: 0.3 mm big hNPC are plated in the already prepared test conditions. Exposure starts at day 0 of differentiation and is continued over five days of differentiation until the experiment is terminated. Cells are fed with fresh medium at day 3 of differentiation. Therefore, half of the test condition solution (e.g. solvent control or compound dilution) is replaced by freshly prepared test condition solution.Test Method: Migration distance and cytotoxicity is determined after 72 hours based on brightfield images of each well. The assay is terminated by the assessment of cell viability and cytotoxicity as well as cell fixation after 120 h. Immunocytochemistry is performed for Hoechst positive nuclei, TUBB3 positive neurons and O4 positive oligodendrocytes. On the ICC images, migration after 120 hours, neuronal and oligodendrocyte number, neuronal morphology and neuron/oligodendrocyte specific migration is assessed. immunocytochemical staining (ICC) generates an image for each sphere. The plates are scanned using an automated high content imaging device and all nuclei and their positions are determined automatically based on their intensity and size. Images are imported to the Omnisphero software to run the image analysis that measures the following endpoints. […]
Take `CCOP(=O)(OCC)Oc1nc(Cl)c(Cl)cc1Cl`: the molecule was classed as inactive.

Turning to `CS(=O)(=O)c1ccc(C(=O)C2C(=O)CCCC2=O)c([N+](=O)[O-])c1`, the molecule was called inactive.

As for `CN/C(=N\[N+](=O)[O-])NCc1cnc(Cl)s1`, the outcome was inactive.

Take `C=C(C)CN(CC)c1c([N+](=O)[O-])cc(C(F)(F)F)cc1[N+](=O)[O-]`: the molecule was classed as inactive.

`Cc1c(COC(=O)[C@@H]2[C@H](/C=C(\Cl)C(F)(F)F)C2(C)C)cccc1-c1ccccc1`: the result was inactive.

On to `CS(=O)(=O)c1cc(C(F)(F)F)ccc1C(=O)c1cnoc1C1CC1`, for which the result was inactive.

As for `O=C(Nc1ccccc1-c1ccc(Cl)cc1)c1cccnc1Cl`, the molecule was classed as inactive.

On to `COC(=O)N(C(=O)N1CO[C@@]2(C(=O)OC)Cc3cc(Cl)ccc3C2=N1)c1ccc(OC(F)(F)F)cc1`, for which the outcome was inactive.

In the case of `CC(C)(C)C(=O)C(Oc1ccc(Cl)cc1)n1cncn1` (stereo unspecified), the outcome was inactive.

With `CNC(=O)Oc1cccc2ccccc12`, the molecule was classed as inactive.

As for `CCNC(=O)NC(=O)C(C#N)=NOC`, the call was inactive.

In the case of `COP(=S)(OC)SCn1nnc2ccccc2c1=O`, the outcome was inactive.

With `CCSC(=O)N1CCCCCC1`, the outcome was inactive.

For `CC1(C)C(C=C(Cl)Cl)C1C(=O)OC(C#N)c1cccc(Oc2ccccc2)c1` (stereo unspecified), the call was inactive.

For the molecule `N#CN=C1SCCN1Cc1ccc(Cl)nc1`, the molecule was called inactive.

`CO/N=C(/C1=NOCCO1)c1ccccc1Oc1ncnc(Oc2ccccc2Cl)c1F`: the result was inactive.
